# Experimental data from PubChem BioAssay (NCATS).
# Records with an inconclusive call do not appear. Active and inactive are the calls of the source. Unless noted, calls follow the shape of the dose curve; as a rule, active = well fitted curve in either direction with a large enough effect (not every such curve was filed as active); inconclusive = small, poorly fitted or top-dose-only effect, or another doubt; inactive = flat fitted curve, though single readings scatter.
# Tests used:
# [1] = molecular target: Lysosomal acid glucosylceramidase (Homo sapiens) (UniProt P04062); experiment: Glucocerebrosidase-p2 (AID 348; in the data active = potency below about 10 µM; also: potency is read from the fitted curve at half-maximal effect); details: purified GBA, blue fluorogenic substrate, 40 min
# Summary of the method: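 Compounds titrated from 0.6 nM upwards against 0.2 nM enzyme in pH 5.9 citric acid/KH2PO4, taurocholate, tween-20; blue fluorogenic substrate 80 uM, 40 min room temperature, stopped and read Ex 365/Em 440 for AC50.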
# [2] = AP1 Signaling Pathway (AID 357); details: ME-180 AP-1-bla reporter, EGF-induced, beta-lactamase ratio, 5 h; at 7.69 µM (top of the series) unless noted;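 also: ME-180 reporter cells stimulated with EGF at its EC50 level; % is scaled to controls: 0 for no effect and ±100 for the full control effect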
# Summary of the method: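 First, ME-180 AP-1-bla cells were cultured overnight at 37 °C in low-serum Opti-MEM. Next, titrated compounds with EC50 EGF were incubated 5 hours. Finally, CCF4 was added for 2.5 hours and the 460/530 nm ratio recorded.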
# [3] = molecular target: Cytochrome P450 1A2 (Homo sapiens) (UniProt P05177); experiment: p450-cyp1a2 (AID 410; calls by dose curve; also: potency is read from the fitted curve at half-maximal effect;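 as to activity change, negative = inhibition: -100% = full effect of reference inhibitor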); details: recombinant CYP1A2, luciferin-ME demethylation, luminescence; series mostly up to 57 µM
# Summary of the method: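 Luminescent readout of luciferin formed from Luciferin-ME by human CYP1A2; data normalized against complete inhibition by 57 uM furafylline. Enzyme 20nM, substrate 100uM at Km, 100mM KPO4 buffer, 60 min reaction at room temperature.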
# [4] = NFAT Signaling Pathway (AID 444); details: Jurkat NFAT-bla M1, carbachol, beta-lactamase ratio, 5 h; at 7.69 µM (top of the series) unless noted;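 also: carbachol stimulus at about its EC50 of 1 µM final; % is scaled to controls: 0 for no effect and ±100 for the full control effect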
# Summary of the method: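 Read-out: CCF4 FRET ratio (460 nm/530 nm) after 1 h RT dye loading, used for %activity and AC50 from titration series. Cells: Jurkat NFAT-β-lactamase/M1 line, treated with compound plus 1 uM carbachol for 5 h, 37 °C.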
# [5] = Stat Signaling Pathway (AID 446); details: ME-180 SIE beta-lactamase reporter, IL-6 stimulated, 5 h; at 7.69 µM (top of the series) unless noted;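 also: ME-180 cervical cancer cells given 40 pM IL-6 alongside compound; SIE-controlled beta-lactamase reporter measured as 460/530 nm FRET emission ratio; % is scaled to controls: 0 for no effect and ±100 for the full control effect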
# Summary of the method: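 ME-180 SIE-bla cells; overnight plating; cpd + IL-6 40 pM, 5 h, 37 C; LiveBLAzer 2.5 h RT; 460/530 nm emission ratio. Normalized to 300 pM IL-6 and 125 nM JAK inhibitor controls.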
# [6] = molecular target: Glucocorticoid receptor (Homo sapiens) (UniProt P04150); experiment: GR-EFC Redistribution (AID 451; calls by dose curve; also: potency is read from the fitted curve at half-maximal effect); details: CHO-K1 GR-EFC translocation, beta-gal luminescence, 2 h
# Summary of the method: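 Translocation of GR-ED fusion to nuclear EA restores b-gal, read by luminescence after 1 h room-temperature detection. Engineered CHO-K1 biosensor cells, 1,000/well, exposed 2 h at 37 C to titrations up to 46 uM final.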
# [7] = molecular target: Mitogen-activated protein kinase 10 (Mus musculus) (UniProt Q61831); experiment: JNK3 AlphaScreen Assay (AID 530); details: JNK3 lysate, c-Jun phosphorylation; series mostly up to 57.1 µM;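 also: kinase came from lysate of stimulated human HepG2 cells; signal reports phosphorylation of biotinylated GST-cJun 1-79 at Ser73 with 10 µM ATP; % is scaled to controls: 0 for no effect and ±100 for the full control effect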
# Summary of the method: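 Compound titrations were preincubated 15 minutes at room temperature with substrate, antibody and pre-activated JNK3-containing HepG2 lysate. Reactions were started with 10 uM ATP and stopped with EDTA-containing bead buffer for AlphaScreen detection.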
# [8] = molecular target: 3',5'-cyclic-AMP phosphodiesterase 4B (Homo sapiens) (UniProt Q07343); experiment: qHTS Assay for Inhibitors of PDE-IV (AID 607; active = well fitted activation curve with a large enough effect in the main read-out, with a control signal flat, not every such curve was filed as active; also: % of control where 0% means no effect); details: HEK293 ACTOne CNG channel cells, membrane potential fluorescence; series mostly up to 22.9 µM
# Summary of the method: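 ACTOne HEK293 cells carry a modified cAMP-gated CNG channel and express endogenous PDE4; plated 1000 cells/well, compounds up to 22.9 uM final. Membrane-potential dye fluorescence (ex 535/em 590) was read; parental cells received 10 uM forskolin + 100 uM RO 20-1724.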
# [9] = molecular target: Cytochrome P450 3A4 (Homo sapiens) (UniProt P08684); experiment: qHTS Assay for Inhibitors and Substrates of Cytochrome P450 3A4 (AID 884; active = well fitted curve in the direction sought with a large enough effect; an effect the other way counts as inactive or inconclusive; also: nearly all actives have a fitted effect of over 50% in size; also: potency is read from the fitted curve at half-maximal effect); details: recombinant CYP3A4, Luciferin-PPXE luminescence; series mostly up to 57.1 µM
# Summary of the method: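 20 nM human CYP3A4 with 25 uM Luciferin-PPXE (at KM) in 200 mM KPO4, preincubated 10 min with compound; NADPH regeneration started a 60 min RT reaction. Luciferin detected by luminescence, normalized to 57 uM ketoconazole as full inhibition.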
# [10] = molecular target: Cytochrome P450 3A4 (Homo sapiens) (UniProt P08684); experiment: qHTS Assay for Activators of Cytochrome P450 3A4 (AID 885; active = well fitted curve in the direction sought with a large enough effect; an effect the other way counts as inactive or inconclusive; also: nearly all actives have a fitted effect of over 65% in size; also: potency is read from the fitted curve at half-maximal effect); details: recombinant CYP3A4, Luciferin-PPXE luminescence, 60 min; series mostly up to 57.1 µM
# Summary of the method: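 20nM CYP3A4 + 25uM Luciferin-PPXE (=KM), 200mM KPO4; cpd 10 min RT; NADPH regen, 60 min RT; stop w/ detection buffer, 20 min; luminescence. Normalized to 57 uM ketoconazole.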
# [11] = qHTS Assay for Lipid Storage Modulators (AID 1519; calls by dose curve); details: Drosophila S3 cells, BODIPY lipid droplet/cell ratio, laser cytometry, cells loaded with oleic acid; for activity change, negative = inhibition: at 57.5 µM (top of the series)
# Summary of the method: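 Cells seeded at 5,000 per well were treated with compounds over a concentration series and loaded with oleic acid (400 uM, as added). Lipid droplet fluorescence (488 nm excitation, 500-530 nm channel) was read by laser-scanning cytometry and normalized to 20 uM Triacsin C.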
# [12] = Primary qHTS for small molecule stabilizers of the endoplasmic reticulum resident proteome: Secreted ER Calcium Modulated Protein (SERCaMP) assay (AID 1508630; active = well fitted curve in the direction sought with a large enough effect; an effect the other way counts as inactive or inconclusive; also: % is scaled to controls: 0 for no effect and ±100 for the full control effect); details: SH-SY5Y GLuc-SERCaMP (Gaussia luciferase released on ER calcium loss) secretion, thapsigargin, luminescence; series mostly up to 38.4 µM
# Summary of the method: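 GLuc-SERCaMP-expressing SH-SY5Y cells, pretreated 16 h with compound, are challenged with thapsigargin to empty ER calcium stores; after 4 h, coelenterazine is added directly to the medium and luminescence is imaged.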
# [13] = molecular target: Cytochrome P450 2D6 (Homo sapiens) (UniProt P10635); experiment: qHTS Assay for Inhibitors and Substrates of Cytochrome P450 2D6 (AID 891; active = well fitted curve in the direction sought with a large enough effect; an effect the other way counts as inactive or inconclusive; also: potency is read from the fitted curve at half-maximal effect; nearly all actives have a fitted effect of over 60% in size); details: recombinant CYP2D6, luciferin-ME EGE luminescence; series mostly up to 57.1 µM
# Summary of the method: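 Human CYP2D6 (5 nM) with 30 uM Luciferin-ME EGE (at Km) in 100 mM KPO4, compound preincubated 10 min, then NADPH regeneration system for 60 min at room temperature. Luciferin read by luminescence; normalized to 1.43 uM quinidine.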
# [14] = molecular target: Cytochrome P450 2C9 (Homo sapiens) (UniProt P11712); experiment: qHTS Assay for Inhibitors and Substrates of Cytochrome P450 2C9 (AID 883; active = well fitted curve in the direction sought with a large enough effect; an effect the other way counts as inactive or inconclusive; also: nearly all actives have a fitted effect of over 60% in size; also: potency is read from the fitted curve at half-maximal effect); details: recombinant CYP2C9, luciferin-H luminescence, 60 min; series mostly up to 57.1 µM
# Summary of the method: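 Luminescent read-out of deoxyluciferin hydroxylation, normalized to 57uM sulphaphenazole (AC100). Reaction: 10nM enzyme, 100uM Luciferin-H (equal to KM), 25mM KPO4, 10 min compound preincubation, then 60 min with NADPH regeneration, both at 37C.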
# [15] = molecular target: Cytochrome P450 2C19 (Homo sapiens) (UniProt P33261); experiment: qHTS Assay for Inhibitors and Substrates of Cytochrome P450 2C19 (AID 899; active = well fitted curve in the direction sought with a large enough effect; an effect the other way counts as inactive or inconclusive; also: nearly all actives have a fitted effect of over 60% in size; also: potency is read from the fitted curve at half-maximal effect); details: recombinant CYP2C19, luciferin-H EGE luminescence; series mostly up to 57.1 µM
# Summary of the method: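 Luminescence readout of luciferin formed from 10uM Luciferin-H EGE (KM level) by 5 nM CYP2C19 in 50mM KPO4. 60 min NADPH-driven reaction at 37C after 10 min compound preincubation; data scaled to 57uM ketoconazole inhibition.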
# [16] = qHTS Assay for Identification of Small Molecule Agonists for Hypoxia Response Element Signaling Pathway (AID 914; active = well fitted activation curve with a large enough effect in the signal ratio, with a control signal flat, not every such curve was filed as active; the % refers to the signal ratio; also: % of control where 0% means no effect); details: ME-180 (cervical carcinoma) HRE-bla reporter, beta-lactamase ratio, CoCl2, 17 h; activation: stronger effect = higher value
# Summary of the method: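 HRE-bla ME-180 assay for agonist-like enhancement of an EC50 CoCl2 stimulus: 17 h at 37 degrees Celsius, CCF4 for 2.5 h, ratiometric 460/530 nm signal converted to %Activity and fitted to AC50.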
# [17] = measured here: cell count channel max response
# [18] = measured here: lipid channel max response
# Lysosomal acid glucosylceramidase (Homo sapiens), sequence (P04062 whole entry, looked up): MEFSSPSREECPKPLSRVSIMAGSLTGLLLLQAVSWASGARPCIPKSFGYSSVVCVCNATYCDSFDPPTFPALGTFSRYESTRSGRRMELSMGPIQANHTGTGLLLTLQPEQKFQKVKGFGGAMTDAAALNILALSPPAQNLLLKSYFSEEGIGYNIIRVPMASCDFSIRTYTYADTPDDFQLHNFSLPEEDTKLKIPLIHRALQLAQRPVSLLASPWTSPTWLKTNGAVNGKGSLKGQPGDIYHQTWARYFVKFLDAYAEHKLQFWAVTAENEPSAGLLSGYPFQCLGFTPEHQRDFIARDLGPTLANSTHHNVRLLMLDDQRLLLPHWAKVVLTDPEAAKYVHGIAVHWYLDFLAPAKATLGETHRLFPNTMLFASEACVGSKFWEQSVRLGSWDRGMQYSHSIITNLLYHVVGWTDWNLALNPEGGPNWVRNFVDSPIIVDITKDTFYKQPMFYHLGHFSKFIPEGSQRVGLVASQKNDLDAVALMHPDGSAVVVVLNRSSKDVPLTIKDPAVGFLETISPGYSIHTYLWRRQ
# Cytochrome P450 2D6 (Homo sapiens), sequence (P10635 whole entry, looked up): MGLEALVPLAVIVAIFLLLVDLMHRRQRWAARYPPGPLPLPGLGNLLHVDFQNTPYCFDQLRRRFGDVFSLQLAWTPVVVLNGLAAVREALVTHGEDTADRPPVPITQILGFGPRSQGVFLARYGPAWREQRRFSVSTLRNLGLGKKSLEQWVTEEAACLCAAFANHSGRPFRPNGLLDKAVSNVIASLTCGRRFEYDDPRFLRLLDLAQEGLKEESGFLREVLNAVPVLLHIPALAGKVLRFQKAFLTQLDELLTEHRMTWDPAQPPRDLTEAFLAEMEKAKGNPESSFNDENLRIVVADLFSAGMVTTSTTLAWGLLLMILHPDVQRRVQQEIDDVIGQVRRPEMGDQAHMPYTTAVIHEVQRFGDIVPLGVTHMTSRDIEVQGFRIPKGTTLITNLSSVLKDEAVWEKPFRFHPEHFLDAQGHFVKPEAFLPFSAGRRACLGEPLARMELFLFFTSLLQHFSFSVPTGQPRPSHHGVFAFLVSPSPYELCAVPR
# 3',5'-cyclic-AMP phosphodiesterase 4B (Homo sapiens), sequence (Q07343 whole entry, looked up): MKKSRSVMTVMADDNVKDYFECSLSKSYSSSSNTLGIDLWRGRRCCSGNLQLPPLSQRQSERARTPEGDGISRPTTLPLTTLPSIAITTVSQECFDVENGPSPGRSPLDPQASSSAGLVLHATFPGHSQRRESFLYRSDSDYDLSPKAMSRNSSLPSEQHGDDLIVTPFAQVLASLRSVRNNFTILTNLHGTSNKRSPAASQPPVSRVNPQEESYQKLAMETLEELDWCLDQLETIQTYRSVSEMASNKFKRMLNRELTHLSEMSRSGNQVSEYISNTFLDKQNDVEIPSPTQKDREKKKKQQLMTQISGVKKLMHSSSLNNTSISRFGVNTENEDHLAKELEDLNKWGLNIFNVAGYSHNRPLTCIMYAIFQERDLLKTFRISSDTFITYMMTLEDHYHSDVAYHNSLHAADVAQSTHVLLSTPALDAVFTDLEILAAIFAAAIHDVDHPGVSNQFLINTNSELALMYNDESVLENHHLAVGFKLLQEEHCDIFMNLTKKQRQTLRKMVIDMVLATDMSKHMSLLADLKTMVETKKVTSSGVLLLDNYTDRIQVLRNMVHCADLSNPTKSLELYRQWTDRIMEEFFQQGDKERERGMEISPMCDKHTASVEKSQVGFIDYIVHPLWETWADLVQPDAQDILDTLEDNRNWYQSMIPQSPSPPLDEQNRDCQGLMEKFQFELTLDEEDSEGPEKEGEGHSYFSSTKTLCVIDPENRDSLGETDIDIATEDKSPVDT
# Cytochrome P450 2C19 (Homo sapiens), sequence (P33261 whole entry, looked up): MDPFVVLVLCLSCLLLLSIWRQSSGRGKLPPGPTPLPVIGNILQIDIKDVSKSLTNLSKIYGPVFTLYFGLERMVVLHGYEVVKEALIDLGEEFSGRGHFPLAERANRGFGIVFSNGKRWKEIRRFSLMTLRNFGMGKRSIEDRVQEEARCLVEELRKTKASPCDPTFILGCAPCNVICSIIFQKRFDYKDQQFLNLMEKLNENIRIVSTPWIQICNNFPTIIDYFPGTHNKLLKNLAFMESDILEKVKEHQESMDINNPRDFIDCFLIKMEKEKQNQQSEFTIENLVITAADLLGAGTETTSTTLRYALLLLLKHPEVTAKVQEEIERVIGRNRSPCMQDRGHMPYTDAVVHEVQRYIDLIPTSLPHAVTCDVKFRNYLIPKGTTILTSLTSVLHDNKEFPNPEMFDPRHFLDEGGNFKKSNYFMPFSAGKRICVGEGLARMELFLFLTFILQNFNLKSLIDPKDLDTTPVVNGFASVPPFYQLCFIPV
# Glucocorticoid receptor (Homo sapiens), sequence (P04150 whole entry, looked up, the tested form may be a part): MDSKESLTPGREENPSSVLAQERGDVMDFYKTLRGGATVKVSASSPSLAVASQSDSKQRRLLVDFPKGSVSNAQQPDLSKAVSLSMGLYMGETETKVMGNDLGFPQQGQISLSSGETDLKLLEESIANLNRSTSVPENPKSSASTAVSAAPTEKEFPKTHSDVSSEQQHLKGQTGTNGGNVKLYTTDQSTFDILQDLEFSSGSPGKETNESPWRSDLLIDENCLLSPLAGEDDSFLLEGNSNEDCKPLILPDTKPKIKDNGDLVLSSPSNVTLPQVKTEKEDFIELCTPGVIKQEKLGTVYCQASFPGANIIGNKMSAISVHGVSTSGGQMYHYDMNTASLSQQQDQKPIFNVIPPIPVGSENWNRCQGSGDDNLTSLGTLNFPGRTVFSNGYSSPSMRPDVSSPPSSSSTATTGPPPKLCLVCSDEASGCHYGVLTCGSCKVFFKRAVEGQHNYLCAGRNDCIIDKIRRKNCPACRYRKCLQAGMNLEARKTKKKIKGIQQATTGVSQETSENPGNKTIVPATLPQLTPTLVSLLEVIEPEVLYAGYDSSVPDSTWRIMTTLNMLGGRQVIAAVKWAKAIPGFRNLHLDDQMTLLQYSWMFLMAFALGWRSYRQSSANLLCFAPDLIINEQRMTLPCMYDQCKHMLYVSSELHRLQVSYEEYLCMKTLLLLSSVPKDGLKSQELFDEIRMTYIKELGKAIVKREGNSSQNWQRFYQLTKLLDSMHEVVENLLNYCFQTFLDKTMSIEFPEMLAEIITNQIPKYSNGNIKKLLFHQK
# Cytochrome P450 2C9 (Homo sapiens), sequence (P11712 whole entry, looked up): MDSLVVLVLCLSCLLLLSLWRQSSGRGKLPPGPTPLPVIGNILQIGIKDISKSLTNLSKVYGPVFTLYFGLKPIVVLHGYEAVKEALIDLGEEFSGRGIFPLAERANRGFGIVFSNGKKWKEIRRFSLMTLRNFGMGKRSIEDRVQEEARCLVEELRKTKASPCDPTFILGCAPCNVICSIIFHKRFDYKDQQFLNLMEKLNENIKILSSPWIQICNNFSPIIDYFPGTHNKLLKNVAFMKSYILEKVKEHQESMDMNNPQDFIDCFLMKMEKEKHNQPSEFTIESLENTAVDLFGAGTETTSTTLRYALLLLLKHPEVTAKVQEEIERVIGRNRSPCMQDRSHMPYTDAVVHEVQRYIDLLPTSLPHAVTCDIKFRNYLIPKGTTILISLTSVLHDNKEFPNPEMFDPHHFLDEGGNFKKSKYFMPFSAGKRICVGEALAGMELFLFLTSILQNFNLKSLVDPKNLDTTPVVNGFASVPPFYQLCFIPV
# Cytochrome P450 3A4 (Homo sapiens), sequence (P08684 whole entry, looked up): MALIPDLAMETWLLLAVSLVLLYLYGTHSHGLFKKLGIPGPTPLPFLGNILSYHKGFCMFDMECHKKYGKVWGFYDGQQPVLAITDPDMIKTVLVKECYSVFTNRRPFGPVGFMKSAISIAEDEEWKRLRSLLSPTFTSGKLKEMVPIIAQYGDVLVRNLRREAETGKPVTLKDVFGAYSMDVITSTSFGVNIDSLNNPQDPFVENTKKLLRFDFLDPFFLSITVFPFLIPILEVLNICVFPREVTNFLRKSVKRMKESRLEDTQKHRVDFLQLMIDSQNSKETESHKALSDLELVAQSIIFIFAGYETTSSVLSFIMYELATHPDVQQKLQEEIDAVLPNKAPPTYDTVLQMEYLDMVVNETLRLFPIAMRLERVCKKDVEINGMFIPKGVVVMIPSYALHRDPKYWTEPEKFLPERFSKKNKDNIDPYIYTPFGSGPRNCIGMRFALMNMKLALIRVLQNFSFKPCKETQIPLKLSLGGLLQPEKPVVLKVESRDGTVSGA
# Cytochrome P450 1A2 (Homo sapiens), sequence (P05177 whole entry, looked up): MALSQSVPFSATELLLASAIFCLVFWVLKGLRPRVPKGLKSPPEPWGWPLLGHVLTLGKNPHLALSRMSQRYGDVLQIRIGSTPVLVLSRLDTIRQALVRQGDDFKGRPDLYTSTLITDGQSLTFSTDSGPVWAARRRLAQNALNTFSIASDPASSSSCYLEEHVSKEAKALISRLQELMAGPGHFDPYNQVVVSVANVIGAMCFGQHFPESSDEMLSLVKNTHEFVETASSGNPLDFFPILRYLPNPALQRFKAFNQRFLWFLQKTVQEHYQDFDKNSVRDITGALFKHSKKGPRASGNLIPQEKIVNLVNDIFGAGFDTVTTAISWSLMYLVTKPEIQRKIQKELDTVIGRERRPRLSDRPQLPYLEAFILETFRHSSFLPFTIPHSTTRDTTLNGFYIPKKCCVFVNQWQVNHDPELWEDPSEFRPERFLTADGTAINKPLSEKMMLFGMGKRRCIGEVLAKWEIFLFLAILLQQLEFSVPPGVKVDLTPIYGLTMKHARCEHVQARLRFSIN
Structure (SMILES),Potency [1],"activity change, negative = inhibition [2]",Potency [3],"activity change, negative = inhibition [4]","activity, negative = inhibition [5]",Potency [6],outcome [7],Potency [8],Potency [9],Potency [10],"activity change, negative = inhibition [11]","max response [11, 17]","max response [11, 18]",Potency [12],Potency [13],Potency [14],Potency [15],activation [16]
O=C(c1cc(C(F)(F)F)cc(C(F)(F)F)c1)N1CCC[C@@]2(CCN(Cc3nccs3)C2)C1,> 11.4 µM (inactive),4.84% (inactive),20 µM (active),-21.5% (inactive),-3.68% (inactive),> 46 µM (inactive),inactive,inactive,3.16 µM (active),inactive,1.58% (inactive),26%,28.9%,inactive,–,–,–,–
O=C(c1cnccn1)N1CCC2(CC1)CCN(C(c1ccccc1)c1ccccc1)CC2,> 11.4 µM (inactive),8.38% (inactive),10 µM (active),-20.1% (inactive),6.95% (inactive),> 46 µM (inactive),inactive,inactive,inactive,3.16 µM (active),1.71% (inactive),1.55%,5.2%,inactive,3.98 µM (active),–,–,–
O=C(c1ccncc1)N1CCC2(CC1)CN(c1ccccc1)C2,> 11.4 µM (inactive),-2.66% (inactive),inactive,4.65% (inactive),3.39% (inactive),> 46 µM (inactive),inactive,inactive,–,–,6.84% (inactive),9.42%,18.7%,inactive,7.94 µM (active),2.51 µM (active),0.316 µM (active),–
CS(=O)(=O)N1CCC2(CCN(c3cccc(-c4ccccc4)c3)CC2)CC1,> 11.4 µM (inactive),-1.25% (inactive),inactive,10.1% (inactive),-21% (inactive),> 46 µM (inactive),inactive,inactive,–,–,-1.6% (inactive),19.1%,18.7%,inactive,–,inactive,inactive,–
CC(C)NC(=O)N1CCC2(CC1)CCN(C(=O)c1ccncc1)CC2,> 11.4 µM (inactive),-7.19% (inactive),inactive,1.59% (inactive),-8.96% (inactive),> 46 µM (inactive),inactive,inactive,–,inactive,-0.818% (inactive),9.1%,9.91%,inactive,–,–,–,–
O=C(c1cnccn1)N1CCC2(CCCN(c3ccccc3)C2)CC1,> 11.4 µM (inactive),13.8% (inactive),inactive,5.12% (inactive),-11.6% (inactive),> 46 µM (inactive),inactive,inactive,1.58 µM (active),inactive,4.73% (inactive),21.1%,29.2%,inactive,–,–,0.501 µM (active),–
Cc1noc(C)c1C(=O)N1CCC2(CCN(C(=O)Nc3ccccc3)CC2)CC1,> 11.4 µM (inactive),-7.04% (inactive),inactive,-2.66% (inactive),-7.75% (inactive),> 46 µM (inactive),inactive,inactive,inactive,–,3.9% (inactive),-0.903%,4.81%,inactive,–,–,–,–
O=C(c1cc(C(F)(F)F)cc(C(F)(F)F)c1)N1CCC2(CC1)CN(c1ccccc1)C2,> 11.4 µM (inactive),29.9% (inactive),inactive,-25.4% (inactive),2.58% (inactive),> 46 µM (inactive),inactive,inactive,inactive,3.98 µM (active),-8.64% (inactive),5.35%,-1.3%,inactive,–,–,–,–
COC(=O)N1CCC2(CC1)CCN(c1ccccc1)CC2,> 11.4 µM (inactive),8.46% (inactive),inactive,7.28% (inactive),7.52% (inactive),> 46 µM (inactive),inactive,inactive,inactive,–,0.493% (inactive),3.31%,7.38%,inactive,–,–,–,0.0011% (inactive)
CS(=O)(=O)N1CCC2(CCCN(C(=O)Nc3cccc(C#N)c3)C2)CC1,> 11.4 µM (inactive),2.54% (inactive),inactive,1.96% (inactive),1.15% (inactive),> 46 µM (inactive),inactive,inactive,–,inactive,6.12% (inactive),14.7%,21%,inactive,–,–,–,–
CS(=O)(=O)N1CCC2(CCN(C(c3ccccc3)c3ccccc3)CC2)CC1,> 11.4 µM (inactive),-4.08% (inactive),inactive,-8.24% (inactive),3.12% (inactive),> 46 µM (inactive),inactive,inactive,inactive,12.6 µM (active),0.47% (inactive),-0.926%,0.776%,inactive,3.16 µM (active),–,–,–
O=C(c1csnn1)N1CCC2(CCCN(c3ccccc3)C2)CC1,> 11.4 µM (inactive),-2.99% (inactive),inactive,1.2% (inactive),-8.69% (inactive),> 46 µM (inactive),inactive,inactive,–,inactive,-0.699% (inactive),7.99%,11.5%,inactive,–,7.94 µM (active),–,–
CC(C)NC(=O)N1CC[C@@]2(CCCN(C(=O)c3csnn3)C2)C1,> 11.4 µM (inactive),8.93% (inactive),inactive,20.3% (inactive),10.6% (inactive),> 46 µM (inactive),inactive,inactive,–,inactive,-0.319% (inactive),4.92%,7.3%,inactive,–,–,–,–
